Source: PubChem BioAssay (NCI)
The panel holds about 79,000 compounds, 15% with a hit somewhere; the sample as a whole holds those more often. Activity calls are given as the source filed them. No stated cut-off is given here; in the data, active means growth inhibition above about 70%; inactive means the rest.

What was measured:
[1] = NCI Yeast Anticancer Drug Screen. Data for the rad52 strain (AID 147);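 further: 0% = growth of vehicle-treated control cultures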; settings: S. cerevisiae rad52 mutant growth inhibition, stronger effect = higher value
Outline: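 Compounds are applied to a genetically defined yeast strain lacking normal DNA damage repair, and inhibition of growth is expressed relative to cultures given vehicle only.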

[2] = NCI Yeast Anticancer Drug Screen. Data for the rad50EPP+ strain (AID 151);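 further: 0% = growth of vehicle-treated control cultures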; settings: S. cerevisiae rad50 mutant strain, stronger effect = higher value
Outline: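 Compounds were applied to the rad50EPP+ yeast strain, which bears a defined DNA repair alteration, and growth inhibition was determined relative to vehicle-treated cultures.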

[3] = NCI Yeast Anticancer Drug Screen. Data for the mgt1 strain (AID 153); settings: S. cerevisiae mgt1 mutant growth inhibition, stronger effect = higher value
Outline: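 Strain: mgt1 yeast, one of a set carrying defined DNA damage repair or cell cycle control alterations. Compound-treated growth compared with vehicle.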

[4] = NCI Yeast Anticancer Drug Screen. Data for the rad50 strain (AID 155);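 further: 0% = growth of vehicle-only cultures of the same strain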; settings: S. cerevisiae rad50 strain growth inhibition, stronger effect = higher value
Outline: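 A DNA repair-deficient yeast mutant serves as the test organism; compound-induced growth inhibition is calculated against vehicle-treated cells.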

[5] = NCI Yeast Anticancer Drug Screen. Data for the mec2-1 strain (AID 157); settings: S. cerevisiae mec2-1 strain, stronger effect = higher value
Outline: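 Strain: mec2-1 (DNA repair/cell cycle alteration). Compound exposure, then growth measured; inhibition expressed relative to vehicle.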

[6] = at 5.0 µM (retest, dose inferred, filed as 0.5)
[7] = at 50.0 µM (retest, dose inferred, filed as 5.0)

Measured: growth inhibition

CCOP(=O)(OCC)/C(C#N)=C/c1ccc(-c2ccc(F)cc2F)o1
active: [4]; [6] 75% | [4]; [7] 99% | [5]; [7] 99% | [5]; at 50.0 µM 70.8%
inactive: [1]; at 1.2 µM 2% | [1]; at 3.7 µM 4% | [1]; at 11.0 µM 4% | [1]; at 33.0 µM 4% | [1]; at 100.0 µM 4% | [2]; at 1.2 µM 0% | [2]; at 3.7 µM 1% | [2]; at 11.0 µM 3% | [2]; at 33.0 µM 0% | [2]; at 100.0 µM 5% | [3]; at 1.2 µM -5% | [3]; at 3.7 µM -4% | [3]; at 11.0 µM 0% | [3]; at 33.0 µM -10% | [3]; at 100.0 µM 0% | [4]; at 1.2 µM 2% | [4]; at 3.7 µM 2% | [4]; at 11.0 µM -9% | [4]; at 33.0 µM 3% | [4]; at 50.0 µM 39.8% | [4]; at 100.0 µM 5% | [5]; at 1.2 µM 2% | [5]; at 3.7 µM -4% | [5]; [6] 19% | [5]; at 11.0 µM -4% | [5]; at 33.0 µM -6%
